Where “and” joins values, the source holds several entries; their conditions need not be identical. Identical values can stand only once. The whole screen tested about 340,000 compounds, of which about 1,000 (0.29%) were called active. Not all results are given here. Measured potencies and affinities stand elsewhere. Unmarked numbers belong to inactive results. Rule as the data show it: inconclusive = inhibition above about 27% without an active follow-up result; inactive = below that.

The nature of this test: NS1A inhibition, H1N1 influenza, cell based functional assay (AID 504329). As to conditions: percent inhibition, at 12.5 µM, stronger effect = higher value.
Turning to `CSCCC(NS(=O)(=O)c1cccc(C(F)(F)F)c1)C(=O)N(C)Cc1ccc2c(c1)OCCO2` (stereo not drawn), the inhibition is -15.2%. `C/C(=N\Nc1ccccc1)c1c(O)n(-c2ccccc2)c(=O)[nH]c1=O`: the inhibition was -15.4%.

`N#C/C(=C\c1ccc([N+](=O)[O-])cc1)c1nc(C2CC2)cs1`: the inhibition is -3.47%. Take `N#C/C(=C/c1ccccc1[N+](=O)[O-])c1nc(C2CC2)cs1`: the inhibition was 16.5%. `CN(CC(=O)NC(=O)NC1CCCCC1)c1ccccc1`: the inhibition was -19.7%. As for `CCCc1nnc(SCC(=O)Nc2cc(C)on2)n1CCOC`, the inhibition was -2.31%. On to `O=C(O)c1cc(S(=O)(=O)N2CCCCC2)sc1Cl`, for which the inhibition is 0.17%.

On to `Cc1[nH]n(-c2ccccc2)c(=O)c1N=Nc1ccccc1`, for which the inhibition is -4.27%. In the case of `Cc1[nH]n(-c2ccccc2)c(=O)c1N=Nc1ccccc1O`, the inhibition is 27.8%.

For `Nc1[nH]n(-c2ccccc2)c(=O)c1N=Nc1ccc2c(c1)OCO2`, the inhibition was -20.9%. As to `Cc1[nH]n(-c2ccccc2)c(=O)c1N=Nc1ccc(Cl)cc1`, the inhibition is 1.98%.

As for `Nc1[nH]n(-c2ccccc2)c(=O)c1N=Nc1ccccc1`, the inhibition was 20.9%. Take `Cc1[nH]n(-c2ccccc2)c(=O)c1N=Nc1ccc2c(c1)OCO2`: the inhibition was 1.81%. Under `Cc1ccc(N=Nc2c(C)[nH]n(-c3ccccc3)c2=O)cc1Br` stands 2.46%; under `Cc1[nH]n(-c2ccccc2)c(=O)c1N=Nc1c(Cl)cccc1Cl`, -0.23%; under `Cc1noc(C)c1CSc1nnc2scc(-c3ccccc3)n12`, 0.06%.

Consider `Cc1ccc(S(=O)(=O)NCCNC(=O)C2CCCNC2=O)cc1` (stereo not drawn), for which the inhibition was -2.4%. As for `NNC(=O)COc1cccc(C(F)(F)F)c1`, the inhibition was -3.83%.

For the compound `CC(C)CC(=O)C(=O)O`, the inhibition was 1.46% and 3.24%. As to `O=C(COC(=O)c1cccc(-n2cnnn2)c1)c1ccc(F)cc1`, the inhibition is -2.74%. Under `Cc1ccccc1-c1cccc([C@@H]2C[C@H]3[C@H](CON3C)CN2S(=O)(=O)c2ccccc2C)c1` stands -6.53%; under `Cc1ccc(S(=O)(=O)N2CCOCC2)cc1NC(=O)CNCc1ccccc1Cl`, -1.72%; under `Cc1ccc(S(=O)(=O)N2CCOCC2)cc1NC(=O)CSc1ccccn1`, -3.06%. On to `O=C(CNCc1ccncc1)Nc1cc(S(=O)(=O)N2CCCCC2)ccc1Cl`, for which the inhibition was -4.7%.

Consider `COc1ccccc1CNCC(=O)Nc1cc(S(=O)(=O)N2CCCCCC2)ccc1Cl`, for which the inhibition is 2.82%. Consider `CS(=O)(=O)c1ccc(-c2cccc(NC(=O)COc3ccc(Cl)cc3)c2)nn1`, for which the inhibition was 7.16%. Under `Fc1ccc(Oc2nccc(-c3ccc(Cl)cc3)n2)cc1` stands -2.98%. As to `CCN(C[C@H]1N[C@@](CC)(C(=O)OC)[C@H]2C(=O)N(Cc3ccccc3)C(=O)[C@@H]12)C(=O)C1CCCCC1`, the inhibition is -2.32%. In the case of `O=C(NNC(=O)c1ccccc1Br)c1ccc2nc[nH]c2c1`, the inhibition was 22.1%.

Take `CCOC(=O)C1(CC)NC(c2ccc(N(C)C)cc2)C2C(=O)N(C)C(=O)C21` (stereo not drawn): the inhibition is 9.29%.

Regarding `COc1ccc2c(c1)-c1c(ssc1=S)C(C)(C)N2S(=O)(=O)c1ccc(C)cc1`, the inhibition was 17.8%. Under `CCOc1ccc2c(c1)-c1c(ssc1=S)C(C)(C)N2C(=O)c1ccco1` stands 1.84%; under `CCN(CC(=O)Nc1c(F)cccc1F)C(=O)CSc1ccccc1`, -8.64%. `COc1ccc(/C=N/Nc2cc(N3CCOCC3)ncn2)c(OC)c1`: the inhibition is -0.39%.

Regarding `COc1cccc(/C=N/Nc2c(Cl)cncc2Cl)c1O`, the inhibition is 1.36%. In the case of `Clc1ccccc1/C=N/Nc1cc(N2CCOCC2)ncn1`, the inhibition is 17.6%.

As for `COc1cccc(/C=N/Nc2cc(Cl)nc(C)n2)c1O`, the inhibition was -12.7%. `COc1cc(N/N=C/c2ccc(N(C)C)cc2)ncn1`: the inhibition is -5.63%.

In the case of `COc1ccc(/C=N/Nc2cc(OC)ncn2)cc1`, the inhibition is 3.33%. On to `Oc1ccccc1/C=N/Nc1cccc2cccnc12`, for which the inhibition was -0.48%. Turning to `Oc1ccccc1/C=N/Nc1ccnc(SCc2ccccc2)n1`, the inhibition is -3.79%. Take `CCN(C(=O)COC(=O)Cc1c[nH]c2ccccc12)C1CCS(=O)(=O)C1` (stereo not drawn): the inhibition is 2.01%. `Cc1ccc(NC(=O)CSc2nc3ccccc3c(=O)[nH]2)cc1[N+](=O)[O-]`: the inhibition is 5.04%. On to `COc1ccccc1NC(=O)NNC(=O)CCc1ccccc1`, for which the inhibition is -10.3%.

With `COc1ccc(NC(=S)N(CCCN2CCOCC2)Cc2cn(C)c3ccccc23)cc1OC`, the inhibition is 2.8%. Then `COc1ccc(OCc2nnc(SCc3ccc(C(=O)O)cc3)o2)cc1`, with 5.27%; and `O=C(NC1CCCC1)C(c1ccc(F)cc1)N(C(=O)c1csnn1)c1ccccc1F` (stereo not drawn), with -6.01%. With `Cn1cc(CN2CCC(n3nccc3NC(=O)CCCc3ccccc3)CC2)cn1`, the inhibition is -14%.

Regarding `COc1ccc(-c2cc(C(=O)NCCN3CCOCC3)c3ccccc3n2)cc1OC`, the inhibition is 23%.

In the case of `O=C(CSc1nnc(Nc2ccccc2)s1)Nc1cccc(S(=O)(=O)N2CCCCC2)c1`, the inhibition is -4.99%.

In the case of `CS(=O)(=O)Nc1ccccc1C(=O)OCC(=O)N1CCC(c2ccccc2)=N1`, the inhibition was -6.95%. On to `Cc1ccc(S(=O)(=O)CCC(=O)Nc2nc(-c3ccccn3)cs2)cc1`, for which the inhibition is 7.88%.

As for `O=C(CCS(=O)(=O)c1ccc(F)cc1)Nc1nc(-c2ccncc2)cs1`, the inhibition was -5.43%. Under `O=C(CCS(=O)(=O)c1ccccc1)Nc1nc(-c2ccc(F)cc2)cs1` stands -4.12%; under `O=C(CCS(=O)(=O)c1ccccc1)Nc1nc(-c2cccs2)cs1`, -56.6%; under `CC(C)Oc1ccc(S(=O)(=O)N2CCCCC2)cc1NC(=O)CN1C(=O)NC(C)(C2CC2)C1=O` (stereo not drawn), -3.52%. On to `O=C(C1CCN(S(=O)(=O)c2ccccc2)CC1)N1CCCCCC1`, for which the inhibition is 12.9%. On to `CC(C)(C)C(=O)CSc1nc2ncc(Br)cc2[nH]1`, for which the inhibition is 0.51%. Then `C/C(=N/NC(=O)c1cn(-c2cccc(C)n2)cn1)c1ccc(C)cc1`, with 3.85%; and `Cc1ccc(NC(=O)c2cn(-c3cccc(C)n3)cn2)cc1`, with -6.72%. For the compound `Cc1cccc(-n2cnc(C(=O)N/N=C/c3ccccc3)c2)n1`, the inhibition is -4.63%.

For the compound `COC(=O)c1ccc(NC(=O)c2cn(-c3cccc(C)n3)cn2)cc1`, the inhibition was -7.7%. In the case of `COc1ccc(OC)c(NC(=O)COC(=O)[C@H](Cc2ccccc2)NC(=O)c2ccco2)c1`, the inhibition is -3.78%. Under `O=C(c1ccc(Cn2c(=S)[nH]c3ccc(N4CCOCC4)cc3c2=O)cc1)N1CCN(c2ccc(F)cc2)CC1` stands -6.32%; under `COc1cc(CN(C)C)cc(C=O)c1O`, 1.87%. As for `Nc1nc2cc(Br)ccc2o1`, the inhibition is -24.5%.

Consider `COc1cc(C(C)=O)ccc1OCC(=O)Nc1cc(Cl)ccc1-n1cncn1`, for which the inhibition is -5.4%. Then `O=C(NCC(=O)N(c1ccc(F)cc1)C(C(=O)NC1CCCC1)c1cccnc1)c1cccs1` (stereo not drawn), with -7.6%. On to `O=C(CN1C(=O)c2cccnc2Oc2ccc(Cl)cc21)N1CCCC1`, for which the inhibition is -12.6%. Then `O=C1c2ccccc2CN1CCNS(=O)(=O)c1ccc2ccccc2c1`, with 0.05%; and `CCN(Cc1nc2cc(Cl)ccc2c(=O)[nH]1)C(=O)c1cc2c(s1)CCCCC2`, with -9.24%; and `CC1(C(=O)NCc2cc(F)cc(C(F)(F)F)c2)C=CC2(CCCCC2)N1C(=O)c1ccccc1` (stereo not drawn), with -9.29%. In the case of `CS(=O)(=O)N(CC(=O)NCC1CCCO1)Cc1ccc(Cl)cc1` (stereo not drawn), the inhibition is -3.33%.

Turning to `O=C(NNc1c2ccccc2nc2ccccc12)c1ccccc1O`, the inhibition is -2.01%. For `O=C(NNc1c2ccccc2nc2ccccc12)c1ccccc1Cl`, the inhibition is -1.62%.

In the case of `Cc1cccc(C)c1NC(=O)CN(C)C(=O)C(c1ccccc1)c1ccccc1`, the inhibition was -4.5%. Turning to `COc1ccc(COC(=O)CCS(=O)(=O)c2ccc(C)cc2)cc1F`, the inhibition is -5.19%. With `CCN(CC)CCCNc1ccc2ncn3c4ccc(O)cc4c(=O)c1c23`, the inhibition was 18.1%. Take `CCN(CC)CCNc1ccc(CO)c2sc3ccccc3c(=O)c12`: the inhibition is -1.15%. With `CN(C)CCNc1ccc(CO)c2sc3ccc(O)cc3c(=O)c12`, the inhibition is 21.9%. Then `CN(C)CCNc1ccc(CO)c2oc3ccc(O)cc3c(=O)c12`, with 2.86%; and `CCOC(=O)N1CCN(C(=O)CN(C)S(=O)(=O)c2ccc3c(c2)c(=O)n(C)c(=O)n3C)CC1`, with 1.25%; and `CCn1nc(C)c(/C=N\NC(=O)c2cccc(OC)c2)c1C`, with -6.26%. Take `O=C(Nc1cccnc1)C1CCN(S(=O)(=O)c2cccc3nonc23)CC1`: the inhibition is 7.53%. On to `CCOc1cc(/C=C2\SC(=S)N(Nc3ccccc3)C2=O)ccc1O`, for which the inhibition is -19.7%. Then `COc1cc(/C=C2\SC(=S)N(Nc3ccccc3)C2=O)ccc1O`, with 16.4%; and `N#CC1=C2SCCN2C(=O)C(C#N)C12CCCCC2` (stereo not drawn), with -0.17%. Take `Cc1cc(C)c2oc(=O)cc(CN3CCN(Cc4ccccc4)CC3)c2c1`: the inhibition is 0.54%. `COc1cccc(-n2c(SCC(=O)NCc3cccs3)nc3ccccc3c2=O)c1`: the inhibition is 0.54%. Under `O=C(c1ccc(F)cc1)N1CCC(C(=O)N2CCN(S(=O)(=O)c3cccc(Cl)c3)CC2)CC1` stands -5.53%. Then `CCOCCc1nnc(NC(=O)CN2C(=O)c3ccccc3C2=O)s1`, with -7.03%. Consider `CN(C)c1ncc(C2=C(Cl)C(=O)C(N3CCCC3)=C(Cl)C2=O)s1`, for which the inhibition is 8.59%. Turning to `CN1CCN(C2=C(Cl)C(=O)C(c3cnc(N4CCCCC4)s3)=C(Cl)C2=O)CC1`, the inhibition is 18.9%.
